Assay outcomes: PubChem, several laboratories
In the library only some 2.9% were active in any assay of this set; here they are far more common.
RAM network inh – blocks the yeast RAM network; S. cerevisiae dse1pr::URA3 reporter, 5-FOA growth OD615, 2 d; analog-sensitive cbk1-as2 kinase mutant strain; inhibition, % at 50 µM; 190,000 tested, 1.8% active; AID 868;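 active = inhibition above a set limit, 3 SD over mean compound inhibition, cut at about 8.4% in these data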;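 note: 0% = DMSO-only wells with no growth and 100% = 10 µM 1-NA-PP1 full growth; inhibition rescues growth on 5-FOA so higher OD means more RAM inhibition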
SKN-1 block – C. elegans SKN-1 inhibition; C. elegans VP596 Pgst-4::GFP/RFP ratio, acrylamide-induced, 24 h; inhibition, % at 21.8 µM; 360,000 tested, 0.49% active;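 active = interference check ratio from 0.5 to 1.5 plus GFP to RFP signal ratio inhibition reaching or exceeding a fixed threshold, cut at about 30% in these data, passing the limit was not always enough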
PG9 binder – small molecules binding HIV-1 gp120 antibody PG9; TR-FRET gp120-PG9 antibody binding; inhibition, % at 6.7 µM; 360,000 tested, 0.43% active; in the data active = inhibition above about 8.5%
PGE2 EP2 inh – EP2 receptor (human) inhibition. inhibition, % at 25 µM. 260,000 tested, 0.52% active. C6 glioma cells expressing human EP2, cAMP TR-FRET; cells stimulated with saturating PGE2;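 active = percent inhibition above 40 after rounding to a whole number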;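 note: rat C6 glioma host cells with rolipram phosphodiesterase inhibitor present; the protocol text gives 20 µM as final concentration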
EP2 mod – modulators of human EP2 prostaglandin E2 receptor. P43116. EP2-expressing cells, cAMP HTRF FRET, PGE2 co-stimulation. induction, % at 25 µM. 260,000 tested, 0.83% active;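 active = compounds whose cAMP rise, as percent of the full-agonist control response, exceeds 60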;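 note: rat C6 glioma line stably carrying human EP2 under a CMV promoter; the protocol text gives 20 µM as final concentration; 100% = response of wells given 1 µM PGE2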
NR1D1 modulator – modulates human Rev-erb alpha binding to DNA. 370,000 tested, 0.79% active. Rev-erbα–FITC-DNA binding, fluorescence polarization, 90 min. P20393. AID 1259318. activity, % at 10 µM;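 active = activity above about 14%, limit read from the data; passing the limit was not always enough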;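 note: 0% = DMSO wells with 35 nM protein and 100% = DMSO wells with 750 nM protein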
Target sequence (P20393 whole entry, looked up): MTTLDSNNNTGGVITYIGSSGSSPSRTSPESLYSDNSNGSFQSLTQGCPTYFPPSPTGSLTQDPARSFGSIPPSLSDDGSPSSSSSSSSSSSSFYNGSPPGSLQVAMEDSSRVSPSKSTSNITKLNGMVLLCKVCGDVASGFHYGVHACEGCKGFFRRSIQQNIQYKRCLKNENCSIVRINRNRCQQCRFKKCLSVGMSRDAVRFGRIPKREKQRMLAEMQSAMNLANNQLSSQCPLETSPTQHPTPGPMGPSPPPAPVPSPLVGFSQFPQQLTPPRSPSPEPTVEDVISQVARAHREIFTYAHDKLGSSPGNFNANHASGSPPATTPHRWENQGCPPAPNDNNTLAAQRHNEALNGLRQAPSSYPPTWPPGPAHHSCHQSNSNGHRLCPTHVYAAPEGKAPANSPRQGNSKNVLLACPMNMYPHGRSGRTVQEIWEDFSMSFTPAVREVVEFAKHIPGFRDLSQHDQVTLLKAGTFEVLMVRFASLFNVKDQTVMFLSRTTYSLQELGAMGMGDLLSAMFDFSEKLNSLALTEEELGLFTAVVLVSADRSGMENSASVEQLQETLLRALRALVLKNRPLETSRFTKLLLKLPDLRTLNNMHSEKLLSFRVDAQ
PG9 bind confirm – confirmation of small molecules binding HIV-1 gp120 antibody PG9. AID 651571. inhibition, % at 6.7 µM. TR-FRET PG9 antibody binding, biochemical. 1,500 tested, 90% active. shares compounds with PG9 binder; in the data active = inhibition above about 9%
PGV04 counter – counter-screen for PG9 binders: binding control antibody PGV04; shares compounds with PG9 binder; TR-FRET PGV04 antibody-gp120 binding, biochemical; inhibition, % at 6.7 µM; 1,500 tested, 95% active; in the data active = inhibition above about 9.5%
PG9 binder DR – PG9 antibody binding, dose response. shares compounds with PG9 binder. TR-FRET PG9 antibody-gp120 binding inhibition. IC50, µM. 95 tested, under 10 active. AID 651848; in the data active = IC50 below about 10 µM
PGV04 binding DR – PGV04 binding, dose response counter-screen; IC50, µM; TR-FRET binding to control antibody PGV04; shares compounds with PG9 binder; 95 tested, 20% active
PG126 DR counter – counter-screen for PG9 binders: binding to control antibody PG126. TR-FRET binding to antibody PG126, counterscreen. shares compounds with PG9 binder. AID 651939. 95 tested, 20% active. IC50, µM
Active calls of the source: *; nt = no result shown. Cut-off read from the data, not from the text of the source, unless noted: active = IC50 below about 9 µM; inactive = the rest.

SMILES	RAM network inh	SKN-1 block	PG9 binder	PGE2 EP2 inh	EP2 mod	NR1D1 modulator	PG9 bind confirm	PGV04 counter	others
C=CCOc1cccc(C2C(C(=O)c3cccs3)=C(O)C(=O)N2Cc2cccnc2)c1 (stereo not drawn)	4	4	7	9	26	-1	nt	nt
CCOC(=O)C(C(C)=O)c1c(Br)c(O)c(O)c2c(C(=O)c3ccc(C)cc3)coc12 (stereo not drawn)	6	6	9.4*	23	-53	0	18*	19*
Cc1nn(C)c(C)c1NC(=O)CSc1nc(C2CC2)nc2c1cnn2-c1ccccc1	0	0	13*	18	-20	2	43*	74*
CCCC(=O)Nc1nnc(-c2ccccc2C)s1	nt	nt	nt	6	-45	nt	nt	nt
CC(C)NC(=O)CNCc1cccs1	nt	nt	nt	2	10	nt	nt	nt
COc1cc(CN(CCCN(C)C)Cc2ccccn2)cc2c1OCO2	nt	nt	nt	2	17	nt	nt	nt
CN1CCN(CCCNC(=O)c2ccc3c(c2)N(Cc2ccc(F)cc2)CCS3)CC1	nt	4	17*	nt	nt	5	15*	24*
O=C(C1c2ccccc2Oc2ccccc21)N1CCC(O)(c2ccccn2)CC1	nt	nt	nt	nt	-45	nt	nt	nt
COCCN1C(=O)C(=O)/C(=C(\O)c2ccc(OC)c(C)c2)C1c1cccc(OC)c1OC (stereo not drawn)	nt	nt	nt	16	21	nt	nt	nt
O=C(Nc1ccc2nc(C3CC3)n(Cc3ccc(Cl)cc3)c(=O)c2c1)c1ccco1	nt	nt	nt	6	-44	nt	nt	nt
N/C(=N\OC(=O)/C=C/c1ccccc1)c1ccc(Cl)cc1	nt	25	-3	14	10	-3	nt	nt
O=C(C1=C(O)C(=O)N(Cc2cccnc2)C1c1cccc(Oc2ccccc2)c1)c1ccco1 (stereo not drawn)	nt	0	13*	nt	nt	-6	19*	28*
CSc1ccc(S(=O)(=O)Nc2ccccc2C(=O)N2CCOCC2)cc1	nt	17	8.8*	nt	nt	6	22*	22*	PG9 binder DR=>67;PGV04 binding DR=>67;PG126 DR counter=>67
O=C(NCC1CCCO1)C(c1cccs1)N(Cc1ccccc1Cl)C(=O)c1ccc(-c2ccccc2)[nH]1 (stereo not drawn)	4	1	0	15	47	-8	nt	nt
Cc1nn(C)c(C)c1NC(=O)Cn1nc2c3ccccc3nc(Cc3ccccc3)n2c1=O	nt	nt	nt	8	-29	nt	nt	nt
Nc1ccn(C2CCCCO2)c(=O)n1 (stereo not drawn)	nt	-2	14*	nt	nt	3	6	8
Cc1cc(N2C(=O)C(O)=C(C(=O)c3ccco3)C2c2ccc(Cl)cc2)no1 (stereo not drawn)	nt	-1	16*	nt	nt	-2	30*	41*
Cc1cc(=O)oc2cc(NC(=O)C(C)Oc3cccc(Cl)c3)ccc12 (stereo not drawn)	nt	-2	10.0*	nt	nt	13	12*	19*
Cc1cn(-c2ccc(Br)cc2)[nH]c1=O	2	0	10.0*	8	12	-3	19*	21*
Cc1cc2cc3c(cc2nc1SCC(=O)OC(C)C)OCCO3	3	23	17*	10	34	10	23*	26*
CCCc1cc(=O)n2[nH]c(-c3cccc(Br)c3)cc2n1	nt	-30	16*	nt	nt	23	18*	29*
Nc1c(C(=O)NCc2ccccc2)sc2nc(N3CCOCC3)c3c(c12)CCCC3	8	-1	10*	6	-5	7	8.6*	16*
